About 83,000 compounds went through this panel and 20% of them were active in at least one assay; those are over-represented in the sample as a whole.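 Single-dose data. Exposure time 48 hours. Values below 10 considered active.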 Activity calls are given as the source filed them.
Experiments:
Assay in all cases: NCI-60 one-dose screen, 48 h (100 = growth as untreated, 0 = no growth, -100 = all killed)
Settings in all cases: 10 µM unless noted
EKVX NSCLC = test system: EKVX NSCLC
SN12C renal = test system: SN12C renal
UO-31 renal = test system: UO-31 renal
ACHN renal = test system: ACHN renal
CAKI-1 renal = test system: CAKI-1 renal
A498 renal = test system: A498 renal
CCRF-CEM leukemia = test system: CCRF-CEM leukemia
MOLT-4 leukemia = test system: MOLT-4 leukemia
SR leukemia = test system: SR leukemia
RPMI-8226 leukemia = test system: RPMI-8226 leukemia
OVCAR-8 ovarian = test system: OVCAR-8 ovarian
OVCAR-5 ovarian = test system: OVCAR-5 ovarian
OVCAR-4 ovarian = test system: OVCAR-4 ovarian
SK-OV-3 ovarian = test system: SK-OV-3 ovarian
IGROV1 ovarian = test system: IGROV1 ovarian
OVCAR-3 ovarian = test system: OVCAR-3 ovarian
HS 578T breast = test system: HS 578T breast
NCI/ADR-RES ovarian = test system: NCI/ADR-RES ovarian
T-47D breast = test system: T-47D breast
TK-10 renal = test system: TK-10 renal

Measured: growth

CCOC(=O)c1c(Nc2ccccc2)nn2c(N)c(C#N)c(-c3ccc(Cl)cc3)nc12
inactive: EKVX NSCLC 68.9% | SN12C renal 53.1% | UO-31 renal 93.8% | ACHN renal 42.1% | CAKI-1 renal 31.5% | A498 renal 63.3% | CCRF-CEM leukemia 83% | MOLT-4 leukemia 87.5% | SR leukemia 86.9% | RPMI-8226 leukemia 86.1% | OVCAR-8 ovarian 42.5% | OVCAR-5 ovarian 78.5% | OVCAR-4 ovarian 44.1% | SK-OV-3 ovarian 59.4% | IGROV1 ovarian 70.5% | OVCAR-3 ovarian 81.8% | HS 578T breast 33.8% | NCI/ADR-RES ovarian 71% | T-47D breast 68.5%

CN(C)CCCNc1c2ccccc2nc2c1oc1ccc(Cl)cc12
inactive: EKVX NSCLC 43.5% | SN12C renal 26.6% | UO-31 renal 39.5% | ACHN renal 17.5% | CAKI-1 renal 21.4% | CCRF-CEM leukemia 24.1% | RPMI-8226 leukemia 14.4% | OVCAR-8 ovarian 25.4% | OVCAR-5 ovarian 51.6% | OVCAR-4 ovarian 50.6% | SK-OV-3 ovarian 57.6% | IGROV1 ovarian 25.8% | OVCAR-3 ovarian 63.5% | HS 578T breast 47.7% | NCI/ADR-RES ovarian 22% | T-47D breast 63.7%
active: A498 renal 7.63% | MOLT-4 leukemia 3.74% | SR leukemia -30.8%

CC1=C(C)C(=O)C(Nc2cccc(C(F)(F)F)c2)=C(Cl)C1=O
active: ACHN renal -37.7% | CCRF-CEM leukemia 5.9% | RPMI-8226 leukemia -3.12% | OVCAR-4 ovarian -80.4% | IGROV1 ovarian -7.2% | T-47D breast -39%
inactive: EKVX NSCLC 49.4% | SN12C renal 87.6% | UO-31 renal 77.3% | TK-10 renal 184% | CAKI-1 renal 92.7% | MOLT-4 leukemia 23.5% | SR leukemia 25% | OVCAR-8 ovarian 87.1% | OVCAR-3 ovarian 70.4% | HS 578T breast 87.6%

CC(C)(C)Nc1nc2c(OCCc3ccccc3)cccn2c1-c1ccccc1Cl
active: EKVX NSCLC 6.5% | SN12C renal 0.779% | UO-31 renal -14% | ACHN renal 4.1% | CAKI-1 renal -6.8% | A498 renal -23% | CCRF-CEM leukemia 1.24% | MOLT-4 leukemia -21.5% | SR leukemia -14.6% | RPMI-8226 leukemia -25.8% | OVCAR-8 ovarian 9.35% | SK-OV-3 ovarian -22.7% | IGROV1 ovarian 5.74% | OVCAR-3 ovarian 8.2% | HS 578T breast -1.74% | NCI/ADR-RES ovarian 5.82%
inactive: OVCAR-5 ovarian 10.9% | OVCAR-4 ovarian 13.5% | T-47D breast 10.3%

COc1ccc(/C=C2\SC(=Nc3cc(C)[nH]n3)NC2=O)cc1
inactive: EKVX NSCLC 91.5% | SN12C renal 96% | UO-31 renal 75.3% | TK-10 renal 102% | ACHN renal 88.1% | CAKI-1 renal 83.4% | CCRF-CEM leukemia 86.7% | MOLT-4 leukemia 94% | SR leukemia 82% | RPMI-8226 leukemia 88.2% | OVCAR-8 ovarian 103% | OVCAR-4 ovarian 97.4% | IGROV1 ovarian 97.3% | OVCAR-3 ovarian 104% | HS 578T breast 91.4% | NCI/ADR-RES ovarian 98.3% | T-47D breast 85.2%

N#Cc1nc(-c2ccccc2)oc1S(=O)(=O)N1CCN(CCc2ccccn2)CC1
inactive: EKVX NSCLC 89% | SN12C renal 77.2% | CAKI-1 renal 54.3% | A498 renal 112% | RPMI-8226 leukemia 36.1% | OVCAR-8 ovarian 84.9% | OVCAR-5 ovarian 86.3% | OVCAR-4 ovarian 89.7% | SK-OV-3 ovarian 137% | IGROV1 ovarian 10% | OVCAR-3 ovarian 31.2% | HS 578T breast 106% | NCI/ADR-RES ovarian 99.2%
active: UO-31 renal -42.3% | ACHN renal -95.4% | CCRF-CEM leukemia 1.54% | MOLT-4 leukemia 0.215% | SR leukemia -19.2% | T-47D breast -24.2%

COc1cc(/C=C/C(=O)c2cc(OC)c(OC)c(OC)c2)ccc1Oc1nc(NCCO)nc(N2CCOCC2)n1
inactive: EKVX NSCLC 11.2% | UO-31 renal 20.9% | TK-10 renal 20.9% | CAKI-1 renal 15.6% | OVCAR-8 ovarian 21.2% | OVCAR-5 ovarian 18.3% | OVCAR-4 ovarian 20% | NCI/ADR-RES ovarian 64.5% | T-47D breast 19.2%
active: SN12C renal 9.45% | ACHN renal -52.5% | CCRF-CEM leukemia 0.121% | MOLT-4 leukemia 6.72% | SR leukemia -0.481% | RPMI-8226 leukemia -24.9% | IGROV1 ovarian 1.1% | OVCAR-3 ovarian -3.03% | HS 578T breast 7.51%

COc1ccc(C(=O)c2cc(C(=O)/C=C/c3c(Cl)cccc3Cl)c3cc(C)ccn23)cc1
inactive: EKVX NSCLC 92.1% | SN12C renal 94.2% | UO-31 renal 96.6% | TK-10 renal 119% | ACHN renal 101% | CAKI-1 renal 89.9% | CCRF-CEM leukemia 99.8% | MOLT-4 leukemia 96.4% | SR leukemia 97% | RPMI-8226 leukemia 92.6% | OVCAR-8 ovarian 100% | OVCAR-5 ovarian 102% | OVCAR-4 ovarian 106% | IGROV1 ovarian 95.9% | OVCAR-3 ovarian 103% | HS 578T breast 95.7% | T-47D breast 91.7%

Clc1ccc2c(NCCCN3CCOCC3)c3oc4ccc(Cl)cc4c3nc2c1
active: SR leukemia 1.24%
inactive: EKVX NSCLC 65.3% | SN12C renal 40% | UO-31 renal 32.2% | ACHN renal 12.1% | CAKI-1 renal 21.6% | A498 renal 49.7% | CCRF-CEM leukemia 48.9% | MOLT-4 leukemia 15.4% | RPMI-8226 leukemia 67.8% | OVCAR-8 ovarian 35.6% | OVCAR-5 ovarian 47.4% | OVCAR-4 ovarian 87.4% | SK-OV-3 ovarian 89.3% | IGROV1 ovarian 42.9% | OVCAR-3 ovarian 104% | HS 578T breast 84% | NCI/ADR-RES ovarian 42.5% | T-47D breast 91.4%

— PubChem BioAssay (NCI)
